Among the data in the supplement of paper PMC8540655 are larval motility values, retold here.

Unmarked numbers belong to inactive results.

The test relates to Aedes aegypti larvae. As to the kind of experiment: larval motility relative to same well at 0 h (fraction); higher = more motile (less active compound), active = 0.4 or less. To be noted: 10 µM. The method, boiled down: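 Aedes aegypti larvae were hatched at 25 °C in pond salt solution with yeast, collected after 18–24 h, and dispensed at about 10 per well (100 µL) in 96-well plates. Compounds were tested at 10 µM in 1% v/v DMSO, and each plate carried solvent and larvicide control wells. INVAPP movies of 200 frames at 100 ms intervals were recorded at 0, 2 and 24 h, and each value is the median of three independent larval batches. Relative motility is each well's score divided by that same well's starting score.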

On to `CN(C)c1[nH]c(=O)ncc1F`, for which the larval motility is, setting by setting: (2 h) 1.24; (24 h) 1.3.
As for `COc1ccc(CNC(=O)C(NS(=O)(=O)c2ccc3nc(C)sc3c2)C(C)C)cc1` (stereo unspecified), the larval motility is, setting by setting: (2 h) 0.329 (active); (24 h) 0.365 (active).
Consider `Cc1c(CN(C)C(=O)/C=C/c2cnc3c(c2)C(C)(C)C(=O)N3)oc2ccccc12`, for which the larval motility (2 h) was 1.24 and the larval motility (24 h) is 1.15.
On the same counts, the results for `COc1c(F)c(F)cc2c(=O)c(C(=O)O)cn(C3CC3)c12` are 0.765 and 1.08.
As for `CCCCN1C[C@H](O)[C@@H](O)[C@H](O)[C@H]1CO`, the larval motility (2 h) is 0.87 and the larval motility (24 h) is 0.809.
As to `O=C(O)COc1cccc2c1CC[C@](O)(COC(=O)N(c1ccccc1)c1ccccc1)C2`, the larval motility (2 h) was 0.909 and the larval motility (24 h) was 0.745.
In the case of `CCCNc1ccc(S(=O)(=O)Nc2cc(C)on2)cc1`, the larval motility is 0.414 (2 h) and 0.825 (24 h).
Take `CCc1cc(Cc2cnc(N)nc2N)cc2c1N(C)CCC2C` (stereo unspecified): the larval motility reads like this: (2 h) 0.948; (24 h) 0.898.
On the same counts, the results for `CCOc1ccc(C(=O)NCCc2ccccc2)cc1` are 1.05 and 0.979.
In the case of `O=C(/C=C/n1cnc(-c2cc(C(F)(F)F)cc(C(F)(F)F)c2)n1)NNc1cnccn1`, the larval motility is 0.908 (2 h) and 1 (24 h).
With `Cc1nc(-c2ccc(C3N(C)c4ccc(F)cc4C(=O)N3c3ccccc3)s2)cs1` (stereo unspecified), the larval motility (2 h) was 0.613 and the larval motility (24 h) was 0.822.
On to `Cc1onc(-c2ccccc2)c1-c1ccc(S(N)(=O)=O)cc1`, for which the larval motility is, setting by setting: (2 h) 0.513; (24 h) 0.435.
In the same order, the values of `CCc1cc(O)c(Oc2cccnc2N)cc1F` are 1.72 and 1.42.
For the compound `CCCCCOc1ccc(/C=C2\Oc3c(ccc(O)c3O)C2=O)c(O)c1`, the larval motility is, setting by setting: (2 h) 0.621; (24 h) 1.4.
In the case of `CCCC1(C2CC2)c2cc(Cl)ccc2NC(=O)N1C` (stereo unspecified), the larval motility reads like this: (2 h) 0.846; (24 h) 0.863.
As for `CCCCCc1ccc(C(=O)NCCn2cc(CCCCCc3cnc(N)[nH]3)nn2)cc1`, the larval motility is 0.643 (2 h) and 0.914 (24 h).
Take `CCC[C@H](NC(=O)[C@@H]1[C@H]2CCC[C@H]2CN1C(=O)[C@@H](NC(=O)[C@@H](NC(=O)c1cnccn1)C1CCCCC1)C(C)(C)C)C(=O)C(=O)NC1CC1`: the larval motility runs as follows: (2 h) 0.881; (24 h) 0.577.
On the same counts, the results for `Nc1ccc2oc(=O)ccc2c1I` are 0.518 and 0.509.
Turning to `COc1ccc2c(c1)cc(CNC(=O)c1cc3ccccc3o1)n2CC(=O)O`, the larval motility runs as follows: (2 h) 0.674; (24 h) 0.871.
For `O=c1cc(Nc2ccc3ccccc3c2)[nH]c(=O)[nH]1`, the larval motility by setting is: (2 h) 0.528; (24 h) 0.778.
Take `Nc1nc(Nc2ccc3nc(-c4ccc(F)cc4)cc(N)c3c2)cc(-c2ccccc2)n1`: the larval motility runs as follows: (2 h) 0.547; (24 h) 0.261 (active).
For the compound `N[C@@H]1CN(c2c(F)cc3c(=O)c(C(=O)O)cn([C@@H]4C[C@@H]4F)c3c2Cl)CC12CC2`, the larval motility (2 h) is 0.745 and the larval motility (24 h) is 1.11.
For the compound `CC1CN(c2ncnc3c2c(-c2ccccc2)cn3-c2ccc(F)cc2)CC(C)O1` (stereo unspecified), the larval motility by setting is: (2 h) 0.791; (24 h) 0.856.
With `CN(C)CCCNC(=O)c1ccc(-c2cc(O)c3ncccc3c2)cc1`, the larval motility runs as follows: (2 h) 0.79; (24 h) 0.683.
On the same counts, the results for `Cc1cccc(CC(=O)N[C@H]2CCOC2=O)c1` are 1.05 and 1.31.
With `CCCCC(CC)CNC(=N)NC(=N)NCCCCCCNC(=N)NC(=N)NCC(CC)CCCC` (stereo unspecified), the larval motility is 0.646 (2 h) and 1.07 (24 h).
Take `O=P(O)(O)C(CCCc1cccc(Oc2ccccc2)c1)S(=O)(=O)O` (stereo unspecified): the larval motility (2 h) was 0.663 and the larval motility (24 h) was 0.88.
Take `O=C(Nc1ccccc1)N(Cc1cc(Br)ccc1O)c1ccc(F)cc1`: the larval motility (2 h) was 0.646 and the larval motility (24 h) was 1.02.
Consider `CO/N=C(\C(=O)N[C@@H]1C(=O)N2C(C(=O)OCOC(=O)C(C)(C)C)=C(/C=C\c3scnc3C)CS[C@H]12)c1csc(N)n1`, for which the larval motility reads like this: (2 h) 1.51; (24 h) 1.18.
Regarding `O=[N+]([O-])c1cn2c(n1)OC[C@@H](OCc1ccc(OC(F)(F)F)cc1)C2`, the larval motility by setting is: (2 h) 1.12; (24 h) 1.3.
On the same counts, the results for `O=C(c1ccccc1)N1CCN(c2ccccc2NC(=O)C(Cl)(Cl)Cl)CC1` are 1.33 and 0.669.
For the compound `OB1OCc2c1ccc(Cl)c2F`, the larval motility (2 h) is 0.987 and the larval motility (24 h) is 1.19.
For `CCCCc1ccc(S(=O)(=O)Nc2cc(C)on2)cc1`, the larval motility reads like this: (2 h) 0.511; (24 h) 0.633.
Regarding `COc1ccc2cc3[n+](cc2c1OCCN(CCn1cncn1)Cc1ccc(F)cc1F)CCc1cc2c(cc1-3)OCO2`, the larval motility runs as follows: (2 h) 0.821; (24 h) 0.778.
Take `O=C(O)c1ccccc1Sc1ncnc2sc3c(c12)CCC3`: the larval motility runs as follows: (2 h) 0.968; (24 h) 0.722.
With `C[C@H]1CC[C@@]2(O)C(C)(C)[C@@H]3CC[C@@]2(C)[C@H]1C3`, the larval motility (2 h) was 0.756 and the larval motility (24 h) was 0.757.
For the compound `COc1ccc(C[C@@H](C)[C@@H](C)Cc2ccc(OC)c(OC)c2)cc1OC`, the larval motility runs as follows: (2 h) 0.799; (24 h) 0.813.
Take `CC(C)CCN1C(=O)C(C2=NS(=O)(=O)c3cc(NS(C)(=O)=O)ccc3N2)=C(O)[C@@H]2[C@H]3CC[C@H](C3)[C@@H]21`: the larval motility was 0.853 (2 h) and 0.888 (24 h).
Take `Fc1ccc2c(/C=C/c3cccnc3)c[nH]c2c1`: the larval motility was 1.04 (2 h) and 0.678 (24 h).
As for `O=C1CCC(N2C(=O)c3ccccc3C2=O)C(=O)N1` (stereo unspecified), the larval motility by setting is: (2 h) 1.17; (24 h) 1.13.
In the same order, the values of `NC(=O)c1c(N)sc2c1CCCCC2` are 0.947 and 1.32.
Take `Nc1nc(=O)c(Br)c(-c2cccc(Cl)c2)[nH]1`: the larval motility by setting is: (2 h) 0.895; (24 h) 0.972.
For `O=c1cc(NCCCN[C@@H]2CCOc3c(Br)cc(Br)cc32)[nH]c2ccsc12`, the larval motility (2 h) was 0.659 and the larval motility (24 h) was 1.28.
Regarding `O=S(=O)(Nc1ccc(-n2cccc2)cc1)c1ccc(Cl)c(Cl)c1`, the larval motility (2 h) was 1.06 and the larval motility (24 h) was 0.808.
In the case of `O=C(O)CSc1cc(NS(=O)(=O)c2cccc3cccnc23)c2ccccc2c1O`, the larval motility is 0.969 (2 h) and 0.675 (24 h).
`CCCc1ccc(-c2cc3cn([C@H]4C[C@H](O)[C@@H](CO)O4)c(=O)nc3o2)cc1`: the larval motility runs as follows: (2 h) 0.729; (24 h) 0.902.
`CC[C@H](NC(=O)[C@H](C)NC)C(=O)N1C[C@@H](O)C[C@H]1Cc1c(-c2[nH]c3cc(F)ccc3c2C[C@@H]2C[C@H](O)CN2C(=O)[C@H](CC)NC(=O)[C@H](C)NC)[nH]c2cc(F)ccc12`: the larval motility (2 h) is 0.407 and the larval motility (24 h) was 0.89.
In the same order, the values of `NC(=O)c1[nH]c2ccc(S(N)(=O)=O)cc2c1-c1ccccc1` are 0.832 and 1.05.
Regarding `COc1ccc2nc(-c3ccccc3)cc(O)c2c1`, the larval motility reads like this: (2 h) 1.08; (24 h) 0.908.
As for `CC[C@@]1(O)C(=O)OCc2c1cc1n(c2=O)Cc2cc3c(CN(C)C)c(O)ccc3nc2-1`, the larval motility is 0.831 (2 h) and 0.876 (24 h).
As for `N=C(N)c1ccc(COc2ccc(Cl)cc2)cc1`, the larval motility (2 h) was 1.16 and the larval motility (24 h) is 0.589.
`NC1C2CC3CC(C2)CC1C3` (stereo unspecified): the larval motility (2 h) is 0.973 and the larval motility (24 h) is 1.31.
In the same order, the values of `CS(=O)(=O)c1ccc(Oc2ccc(Cl)cc2)cc1` are 0.907 and 1.02.
Consider `Nc1nc(F)nc2c1ncn2[C@H]1O[C@@H](CO)[C@H](O)[C@@H]1O`, for which the larval motility runs as follows: (2 h) 0.949; (24 h) 0.854.
As for `O=C(NC1CCCc2c1[nH]c1ccc(Cl)cc21)c1ccccn1` (stereo unspecified), the larval motility is, setting by setting: (2 h) 1.38; (24 h) 1.01.
As for `O=C(CP(=O)(O)O)NCCc1cccc(Oc2ccccc2)c1`, the larval motility by setting is: (2 h) 2.12; (24 h) 1.06.
Regarding `CC(=O)N[C@H](C)C(=O)N[C@H](Cc1ccccc1)C(=O)O`, the larval motility by setting is: (2 h) 0.496; (24 h) 0.597.
Turning to `O=C1c2cccc3cccc(c23)C(=O)N1CC1CO1` (stereo unspecified), the larval motility by setting is: (2 h) 0.906; (24 h) 0.936.
On the same counts, the results for `OCCC#Cc1nc(-c2ccc(F)cc2)c(-c2ccncc2)n1CCCc1ccccc1` are 0.457 and 0.301 (active).
On to `Cc1c(F)cccc1NC(=O)Nc1ccc(Cl)c(S(=O)(=O)[C@H]2CCCNC2)c1O`, for which the larval motility (2 h) is 0.645 and the larval motility (24 h) is 0.669.
Take `CCCCCCCCCN1C[C@@H](O)[C@H](O)[C@@H](O)[C@@H]1CO`: the larval motility reads like this: (2 h) 0.996; (24 h) 1.3.
Turning to `Cc1onc(-c2ccccc2Cl)c1C(=O)N[C@@H]1C(=O)N2[C@@H]1SC(C)(C)[C@@H]2C(=O)O`, the larval motility runs as follows: (2 h) 1.22; (24 h) 1.24.
Take `Cn1c2ccccc2c(=O)c2c(O)cccc21`: the larval motility by setting is: (2 h) 1.15; (24 h) 1.13.
With `CC(N)C12CC3CC(CC(C3)C1)C2` (stereo unspecified), the larval motility is 1.14 (2 h) and 0.773 (24 h).
As to `CCc1nc(N)nc(N)c1C#CC(C)c1cc(OC)cc(-c2ccncc2)c1` (stereo unspecified), the larval motility reads like this: (2 h) 0.87; (24 h) 0.417.
In the case of `CCNC(=O)Nc1cn2c(-c3ncc(CC)cn3)cc(-c3cccnc3)cc2n1`, the larval motility by setting is: (2 h) 0.892; (24 h) 0.894.
For `CCOC(=O)N1CCN(c2ccc(Cl)cc2)CC1`, the larval motility was 1.05 (2 h) and 1.36 (24 h).
Turning to `CC(N)C(=O)NC(CCCCN)C(=O)NC(CCCNC(=N)N)C(=O)NC(Cc1c[nH]cn1)C(=O)NC(Cc1c[nH]cn1)C(=O)NCC(=O)NC(Cc1ccc(O)cc1)C(=O)NC(CCCCN)C(=O)NC(CCCNC(=N)N)C(=O)NC(CCCCN)C(=O)NC(Cc1ccccc1)C(=O)NC(Cc1c[nH]cn1)C(N)=O` (stereo unspecified), the larval motility reads like this: (2 h) 0.858; (24 h) 1.19.
